Assay results reported in article PMC10812921, “Transcriptional Coactivator BOB1 (OBF1, OCA-B) Modulates the Specificity of DNA Recognition by the POU-Domain Factors OCT1 and OCT2 in a Monomeric Configuration”.

Experiments:
POU1 (OCT1 POU domain) = POU1 (OCT1 POU domain) (human, UniProt P14859 260-458); experiment: EMSA-SELEX-seq; no BOB1; 20 mM Tris-HCl pH 7.6, 140 mM NaCl, 10% glycerol, 0.5 mM EDTA, 0.05% Triton X-100, 0.1 mg/mL BSA, 0.1 mg/mL poly(dI-dC), 5 mM DTT, room temperature, 20 min; high values mean tight binding; conditions: protein: recombinant; dsDNA, one strand shown
In short: (§1)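 Binding preference means the percentage of sequenced 8-mers matching a motif pattern. Tagged POU-domain proteins (30 ng), expressed in E. coli BL21, purified under denaturing conditions and renatured, were mixed with 300 ng of a PCR-amplified double-stranded random 35-nt library, with or without 28 ng coactivator protein, for 20 min at RT in 20 μL Tris–HCl pH 7.6 binding buffer. Selection was repeated over four rounds of excising complex bands from native 6% PAGE, eluting and PCR amplification, followed by Illumina sequencing.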

POU2 (OCT2 POU domain) = target: T1, POU2 (OCT2 POU domain) (human, UniProt P09086 175-386); experiment: as above; conditions: protein: recombinant; dsDNA, one strand shown
T1 sequence: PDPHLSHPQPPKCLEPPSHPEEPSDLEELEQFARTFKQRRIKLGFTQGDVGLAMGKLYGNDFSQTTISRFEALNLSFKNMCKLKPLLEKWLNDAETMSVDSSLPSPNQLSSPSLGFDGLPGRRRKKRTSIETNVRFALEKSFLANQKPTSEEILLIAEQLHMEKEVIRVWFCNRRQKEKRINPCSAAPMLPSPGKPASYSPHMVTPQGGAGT
In short: as §1

[1] = target: POU1 (OCT1 POU domain);BOB1 (OBF1, OCA-B) (human;human, UniProt P14859;Q16633 260-458;1-256, |); experiment: EMSA-SELEX-seq; with BOB1 (ternary complex band); 20 mM Tris-HCl pH 7.6, 140 mM NaCl, 10% glycerol, 0.5 mM EDTA, 0.05% Triton X-100, 0.1 mg/mL BSA, 0.1 mg/mL poly(dI-dC), 5 mM DTT, room temperature, 20 min; high values mean tight binding; conditions: protein: recombinant;recombinant; copies: 1;1; dsDNA, one strand shown
In short: as §1

[2] = target: T2, POU2 (OCT2 POU domain);BOB1 (OBF1, OCA-B) (human;human, UniProt P09086;Q16633 175-386;1-256, |); experiment: as above; conditions: protein: recombinant;recombinant; copies: 1;1; dsDNA, one strand shown
T2 sequence 1: T1 sequence
T2 sequence 2: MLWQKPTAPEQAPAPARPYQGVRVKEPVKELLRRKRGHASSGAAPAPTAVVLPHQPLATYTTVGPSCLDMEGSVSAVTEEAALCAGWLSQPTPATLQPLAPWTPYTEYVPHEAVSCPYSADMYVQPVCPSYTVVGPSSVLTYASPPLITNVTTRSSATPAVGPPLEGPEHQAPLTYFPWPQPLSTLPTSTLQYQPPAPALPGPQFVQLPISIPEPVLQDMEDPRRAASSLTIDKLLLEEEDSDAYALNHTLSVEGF
In short: as §1

Chain of POU1 (OCT1 POU domain) (P14859 260-458): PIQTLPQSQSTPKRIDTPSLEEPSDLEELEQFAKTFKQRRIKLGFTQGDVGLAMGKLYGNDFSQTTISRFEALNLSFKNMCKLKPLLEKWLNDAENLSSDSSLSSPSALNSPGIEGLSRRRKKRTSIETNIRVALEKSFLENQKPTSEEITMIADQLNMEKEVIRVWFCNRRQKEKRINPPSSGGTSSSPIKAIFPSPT

| Sequence | binding signal (POU1 (OCT1 POU domain)) | binding signal (POU2 (OCT2 POU domain)) | binding signal [1] | binding signal [2] |
| --- | --- | --- | --- | --- |
| ATTCGAAC | 0.0351 % of ANNNNAAN 8-mers | 0.046 % of ANNNNAAN 8-mers | 0.0324 % of ANNNNAAN 8-mers | 0.0396 % of ANNNNAAN 8-mers |
| ACCGTAAC | 0.0118 % of ANNNNAAN 8-mers | 0.019 % of ANNNNAAN 8-mers | 0.018 % of ANNNNAAN 8-mers | 0.0272 % of ANNNNAAN 8-mers |
| AATGCAAT | 0.0862 % of ANNNNAAN 8-mers | 0.0949 % of ANNNNAAN 8-mers | 0.089 % of ANNNNAAN 8-mers | 0.0916 % of ANNNNAAN 8-mers |
| ATGAAAAG | 0.135 % of ANNNNAAN 8-mers | 0.106 % of ANNNNAAN 8-mers | 0.175 % of ANNNNAAN 8-mers | 0.0867 % of ANNNNAAN 8-mers |
| AGGCCAAT | 0.0339 % of ANNNNAAN 8-mers | 0.0443 % of ANNNNAAN 8-mers | 0.0316 % of ANNNNAAN 8-mers | 0.0413 % of ANNNNAAN 8-mers |
| AGAGTAAT | 0.0648 % of ANNNNAAN 8-mers | 0.0777 % of ANNNNAAN 8-mers | 0.0499 % of ANNNNAAN 8-mers | 0.0537 % of ANNNNAAN 8-mers |
| AATTAAAA | 0.364 % of ANNNNAAN 8-mers | 0.399 % of ANNNNAAN 8-mers | 0.156 % of ANNNNAAN 8-mers | 0.151 % of ANNNNAAN 8-mers |
| AATGAAAT | 0.139 % of ANNNNAAN 8-mers | 0.157 % of ANNNNAAN 8-mers | 0.14 % of ANNNNAAN 8-mers | 0.121 % of ANNNNAAN 8-mers |
| AGATAAAC | 0.04 % of ANNNNAAN 8-mers | 0.0506 % of ANNNNAAN 8-mers | 0.0519 % of ANNNNAAN 8-mers | 0.0487 % of ANNNNAAN 8-mers |
| AGCAAAAC | 0.0481 % of ANNNNAAN 8-mers | 0.0449 % of ANNNNAAN 8-mers | 0.0792 % of ANNNNAAN 8-mers | 0.0446 % of ANNNNAAN 8-mers |
| ACCTCAAT | 0.0202 % of ANNNNAAN 8-mers | 0.0196 % of ANNNNAAN 8-mers | 0.025 % of ANNNNAAN 8-mers | 0.0289 % of ANNNNAAN 8-mers |
| ATAAGAAG | 0.0614 % of ANNNNAAN 8-mers | 0.0771 % of ANNNNAAN 8-mers | 0.0562 % of ANNNNAAN 8-mers | 0.0636 % of ANNNNAAN 8-mers |
| ATCGCAAC | 0.0126 % of ANNNNAAN 8-mers | 0.0173 % of ANNNNAAN 8-mers | 0.014 % of ANNNNAAN 8-mers | 0.0239 % of ANNNNAAN 8-mers |
| ACCAAAAA | 0.0336 % of ANNNNAAN 8-mers | 0.0328 % of ANNNNAAN 8-mers | 0.0425 % of ANNNNAAN 8-mers | 0.0256 % of ANNNNAAN 8-mers |
| AGGGGAAA | 0.101 % of ANNNNAAN 8-mers | 0.0794 % of ANNNNAAN 8-mers | 0.109 % of ANNNNAAN 8-mers | 0.0826 % of ANNNNAAN 8-mers |
| ATGTGAAC | 0.0374 % of ANNNNAAN 8-mers | 0.0386 % of ANNNNAAN 8-mers | 0.0367 % of ANNNNAAN 8-mers | 0.0388 % of ANNNNAAN 8-mers |

| Sequence | binding signal (POU1 (OCT1 POU domain)) | binding signal (POU2 (OCT2 POU domain)) | binding signal [1] | binding signal [2] |
| --- | --- | --- | --- | --- |
| AATACAAG | 0.0637 % of ANNNNAAN 8-mers | 0.0662 % of ANNNNAAN 8-mers | 0.0675 % of ANNNNAAN 8-mers | 0.0479 % of ANNNNAAN 8-mers |
| AGCGGAAT | 0.0622 % of ANNNNAAN 8-mers | 0.0725 % of ANNNNAAN 8-mers | 0.0546 % of ANNNNAAN 8-mers | 0.0636 % of ANNNNAAN 8-mers |
| ACACCAAG | 0.0103 % of ANNNNAAN 8-mers | 0.0178 % of ANNNNAAN 8-mers | 0.0129 % of ANNNNAAN 8-mers | 0.0124 % of ANNNNAAN 8-mers |
| AAGCAAAC | 0.0606 % of ANNNNAAN 8-mers | 0.0386 % of ANNNNAAN 8-mers | 0.0878 % of ANNNNAAN 8-mers | 0.057 % of ANNNNAAN 8-mers |
| AGGAGAAC | 0.0275 % of ANNNNAAN 8-mers | 0.0363 % of ANNNNAAN 8-mers | 0.0261 % of ANNNNAAN 8-mers | 0.0149 % of ANNNNAAN 8-mers |
| AATCAAAA | 0.122 % of ANNNNAAN 8-mers | 0.099 % of ANNNNAAN 8-mers | 0.142 % of ANNNNAAN 8-mers | 0.0792 % of ANNNNAAN 8-mers |
| ACAGTAAA | 0.0481 % of ANNNNAAN 8-mers | 0.0414 % of ANNNNAAN 8-mers | 0.0531 % of ANNNNAAN 8-mers | 0.0338 % of ANNNNAAN 8-mers |
| AAACGAAC | 0.0328 % of ANNNNAAN 8-mers | 0.0293 % of ANNNNAAN 8-mers | 0.0437 % of ANNNNAAN 8-mers | 0.0355 % of ANNNNAAN 8-mers |
| AAATCAAT | 0.139 % of ANNNNAAN 8-mers | 0.143 % of ANNNNAAN 8-mers | 0.162 % of ANNNNAAN 8-mers | 0.148 % of ANNNNAAN 8-mers |
| AGGACAAA | 0.045 % of ANNNNAAN 8-mers | 0.046 % of ANNNNAAN 8-mers | 0.0453 % of ANNNNAAN 8-mers | 0.0371 % of ANNNNAAN 8-mers |
| AAGGTAAT | 0.122 % of ANNNNAAN 8-mers | 0.163 % of ANNNNAAN 8-mers | 0.0925 % of ANNNNAAN 8-mers | 0.128 % of ANNNNAAN 8-mers |
| ACGGAAAC | 0.0198 % of ANNNNAAN 8-mers | 0.019 % of ANNNNAAN 8-mers | 0.0289 % of ANNNNAAN 8-mers | 0.0305 % of ANNNNAAN 8-mers |
| AAGCAAAA | 0.142 % of ANNNNAAN 8-mers | 0.0898 % of ANNNNAAN 8-mers | 0.204 % of ANNNNAAN 8-mers | 0.106 % of ANNNNAAN 8-mers |
| ATCGAAAT | 0.0694 % of ANNNNAAN 8-mers | 0.0633 % of ANNNNAAN 8-mers | 0.0777 % of ANNNNAAN 8-mers | 0.0512 % of ANNNNAAN 8-mers |
| AGATTAAA | 0.105 % of ANNNNAAN 8-mers | 0.11 % of ANNNNAAN 8-mers | 0.0648 % of ANNNNAAN 8-mers | 0.071 % of ANNNNAAN 8-mers |
